Reference: the supplement of paper PMC11634586
Counter-ions that a name gives are not always drawn. Values without a mark were called inactive.

Test system: NCI-H1688
Assay: inhibition of cell viability relative to untreated control (fraction); higher = stronger growth inhibition, active = 0.5 or more
Conditions: 30 µM; 24 h
In short: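 Values are inhibition of cell viability expressed as a fraction, derived from viability normalised to untreated cells. NCI-H1688 small cell lung cancer cells in 96-well plates were exposed to a natural compound library (TargetMol) at 30 µM for 24 h at 37°C with 5% CO2, and Cell Counting Kit-8 absorbance at 450 nm was then read.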

SMILES | inhibition of cell viability
OC[C@H]1O[C@H](OCC2O[C@@H](O)[C@H](O)[C@@H](O)[C@@H]2O)[C@H](O)[C@@H](O)[C@H]1O (some centres undefined) [Melibiose] | -0.13
C=C1CC[C@@H]2[C@](C)(CO)[C@H](O)CC[C@@]2(C)[C@@H]1C/C=C1/C(=O)OC[C@H]1O [Andrographolide] | 0.853 (active)
C[C@@H]1O[C@@H](O[C@@H]2[C@@H](O)[C@H](OCCc3ccc(O)c(O)c3)O[C@H](CO[C@@H]3O[C@H](CO)[C@@H](O)[C@H](O)[C@H]3O)[C@H]2OC(=O)/C=C/c2ccc(O)c(O)c2)[C@H](O)[C@H](O)[C@H]1O [Echinacoside] | 0.128
O=c1c(-c2ccc(O)cc2)coc2cc(O[C@@H]3O[C@H](CO)[C@@H](O)[C@H](O)[C@H]3O)cc(O)c12 [Genistin] | 0.279
CC(C)=CCC[C@](C)(O)[C@H]1CC[C@]2(C)[C@@H]1[C@H](O)C[C@@H]1[C@@]3(C)CC[C@H](O)C(C)(C)[C@@H]3[C@@H](O)C[C@]12C [Protopanaxatriol] | -0.051
C[C@@H]1O[C@@H](O[C@@H]2[C@@H](O)[C@H](OCCc3ccc(O)c(O)c3)O[C@H](CO)[C@H]2OC(=O)/C=C/c2ccc(O)c(O)c2)[C@H](O)[C@H](O)[C@H]1O [Verbascoside] | 0.0855
CC(C)=CCC/C(C)=C/CC/C(C)=C/CC/C(C)=C/CC/C(C)=C/CC/C(C)=C/CC/C(C)=C/CC/C(C)=C/CC/C(C)=C/CO [Solanesol] | 0.301
C=CCc1ccc(O)c(-c2cc(CC=C)ccc2O)c1 [Magnolol] | -0.288
Nc1ncnc2c1ncn2[C@@H]1O[C@H](CO)[C@@H](O)[C@H]1O [Adenosine] | 0.189
CC(=O)[C@H]1CC[C@H]2[C@@H]3CCC4=CC(=O)CC[C@]4(C)[C@H]3CC[C@]12C [Progesterone] | -0.156
OCCc1ccc(O)cc1 [Tyrosol] | 0.0116
O=C1c2c(O)cc(O)cc2O[C@H](c2cc(O)c(O)c(O)c2)[C@H]1O [Dihydromyricetin] | 0.596 (active)
NC[C@@H]1O[C@H](O[C@H]2[C@@H](O)[C@H](O[C@@H]3[C@@H](O)[C@H](N)C[C@H](N)[C@H]3O[C@H]3O[C@H](CO)[C@@H](O)[C@H](O)[C@H]3N)O[C@@H]2CO)[C@H](N)[C@@H](O)[C@@H]1O [Paromomycin Sulfate] | -0.0298
CC1=C(/C=C/C(C)=C/C=C/C(C)=C/C(=O)O)C(C)(C)CCC1 [Tretinoin] | 0.00396
O=c1[nH]cnc2c1ncn2[C@@H]1O[C@H](CO)[C@@H](O)[C@H]1O [Inosine] | 0.0115
O=C1c2c(O)cc(O)cc2OC(c2ccc(O)c(O)c2)C1O (centres undefined) [Taxifolin (Dihydroquercetin)] | 0.086
CCCCCCCCCCCCCCCCCCCCCCO [Behenic alcohol] | -0.0686
C/C=C\c1ccc(OC)cc1 [cis-Anethol] | -0.182
C[C@@H]1O[C@@H](O[C@H]2[C@H](O[C@H]3CC[C@@]4(C)[C@@H](CC[C@]5(C)[C@@H]4CC=C4[C@@H]6CC(C)(C)CC[C@]6(C(=O)O[C@@H]6O[C@H](CO[C@@H]7O[C@H](CO)[C@@H](O)[C@H](O)[C@H]7O)[C@@H](O)[C@H](O)[C@H]6O)CC[C@]45C)[C@]3(C)CO)OC[C@H](O)[C@@H]2O)[C@H](O)[C@H](O[C@@H]2O[C@H](CO)[C@@H](O[C@@H]3O[C@H](CO)[C@@H](O)[C@H](O)[C@H]3O)[C@H](O)[C@H]2O)[C@H]1O [Macranthoidin B] | 0.21
O[C@H]1[C@H](O)[C@@H](O)[C@H](O)[C@@H](O)[C@H]1O [Inositol] | -0.137
O[C@H]1[C@H]2c3cc4c(cc3CN3CCC(=C[C@@H]1O)[C@H]23)OCO4 [Lycorine chloride] | 0.931 (active)
CC[C@]1(O)C[C@H]2CN(CCc3c([nH]c4ccccc34)[C@@](C(=O)OC)(c3cc4c(cc3OC)N(C=O)[C@H]3[C@@](O)(C(=O)OC)[C@H](OC(C)=O)[C@]5(CC)C=CCN6CC[C@]43[C@@H]65)C2)C1 [Vincristine sulfate] | 0.847 (active)
O=c1cc(-c2ccccc2)oc2cc(O)c(O)c(O)c12 [Baicalein] | 0.728 (active)
CC(=O)OC/C=C(C)/C=C/C=C(C)/C=C/C1=C(C)CCCC1(C)C [Retinyl acetate] | -0.265
O=C1C[C@@H](c2ccc(O)cc2)Oc2cc(O)cc(O)c21 [Naringenin] | -0.726
C[C@H]1[C@@H](O)O[C@@H]2O[C@@]3(C)CC[C@H]4[C@H](C)CC[C@@H]1[C@@]24OO3 [Dihydroartemisinin] | 0.644 (active)
CC12CCC(CC1=O)C2(C)C [D-Camphor] | 0.123
Cc1nc(C)c(C)nc1C [Tetramethylpyrazine] | 0.202
CC(=O)c1c(O)cc(O)cc1O [Phloracetophenone] | 0.00993
